# Assay outcomes from PubChem BioAssay.
# In the library only some 1.6% were active in any assay of this set; here they are far more common.
# PrP UTR inh = inhibition of PrP 5' UTR reporter expression | cell-based PrP 5' UTR mRNA reporter, plate reader | inhibition, % (no concentration beside the values) | hit rate 0.35% among 340,000 | AID 488862; in the data active means inhibition above about 52%; further: 0 = median of the neutral control wells
# SARS 3CLpro inh = SARS-CoV 3CLpro protease inhibition. recombinant SARS-CoV 3CLpro, quenched FRET peptide cleavage. P0C6X7. inhibition, % at 6 µM. hit rate 0.14% among 290,000; in the data active means inhibition above about 12%
# PfHsp40 rescue = compounds rescuing yeast from Plasmodium falciparum HSP40 toxicity; hit rate 0.68% among 340,000; S. cerevisiae expressing PfHsp40, growth rescue, ATP luminescence; growth rescue, % at 12.5 µM; in the data active means growth rescue above about 28%, passing the limit was not always enough;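 further: yeast W303a lacking pdr1 and pdr3 grown in galactose medium; growth measured after three days at 30 °C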
# Vc quorum ag = inducers of Vibrio cholerae quorum light production without autoinducers | V. cholerae BH1578 lux reporter, luminescence, 6 h | activation, % at 18.7 µM | hit rate 0.16% among 350,000; in the data active means activation mostly above about 9.7%, no sharp cut-off
# PriA SSB inh = blocks PriA binding to SSB C-terminal tail. hit rate 0.6% among 430,000. AID 1272365. inhibition, % at 33 µM. AlphaScreen SSBct-PriA binding, biotinylated peptide; in the data active means inhibition mostly above about 37%, no sharp cut-off; inactive means mostly below about 20%;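 further: plate controls were negative control peptide for no effect and reference peptide for full effect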
# PrPC surface inh = cell surface PrPC inhibition, primary TR-FRET screen | P04156 | TR-FRET read-out | inhibition, % at 13.8 µM | hit rate 0.43% among 370,000 | AID 720596; in the data active means inhibition above about 24%; further: 0% = median of the test wells and 100% = reference compound wells
# PrPC TRFRET cf = confirmation of inhibitors of cell surface human prion protein; shares compounds with PrPC surface inh; inhibition, % at 13.8 µM; cell surface PrPC level, TR-FRET; hit rate 65% among 1,500; in the data active means inhibition above about 25%
# LD9 tox = kills or reduces viability of LD9 cells in PrPc counter-screen; shares compounds with PrPC surface inh; LD9 cells cytotoxicity, luminescence viability; inhibition, % at 13.8 µM; hit rate 29% among 1,500; AID 743201; in the data active means inhibition above about 9.5%
# An asterisk follows results filed as active; i = inactive; ? = inconclusive; / = no result given.
SMILES,PrP UTR inh,SARS 3CLpro inh,PfHsp40 rescue,Vc quorum ag,PriA SSB inh,PrPC surface inh,PrPC TRFRET cf,LD9 tox
O=C1C(Cl)=C(Nc2ccccc2O)C(=O)N1c1ccccc1,-33,-2,-2,i,1,-6,/,/
C=CCn1c(SCC(=O)Nc2ccc(OC)cc2)nc2scc(-c3ccc(OC)cc3)c2c1=O,/,/,/,/,-11,/,/,/
CCOc1cc(S(=O)(=O)n2c(C)nc3ccccc32)ccc1F,7,6,1,0,6,59*,14,-4
CNC(=O)c1cc(Cl)c(OC)c(OC)c1,-18,1,-1,-1,-12,-6,/,/
Oc1ccc(CSCc2ccccc2)c2cccnc12,/,/,/,/,10,/,/,/
c1ccc(-c2ccc(CNc3nc(-c4ccccn4)nnc3-c3ccccc3)cc2)cc1,/,/,/,/,/,29*,37*,28*
CCOCc1c(C(=O)Nc2ccc3nc(N4CCOCC4)sc3c2)oc2ccccc12,-20,/,?,6,-18,33*,16,6
CC(C)(C)CC(C)(C)NC(=S)Nc1ccc2nc(-c3ccccn3)c(-c3ccccn3)nc2c1,-14,8,2,0,-1,3,/,/
COc1ccc(CCn2c(C)ccc2C)cc1OC,/,2,/,/,/,/,/,/
CCN(CC)S(=O)(=O)c1ccc(N2CCOCC2)c(NS(=O)(=O)c2cc(C(C)(C)C)ccc2C)c1,-21,8,0,1,-3,25*,10,0
Cc1nn(Cc2ccc(Cl)c(Cl)c2)c(C)c1NC(=O)c1cc(CC(C)C)on1,-8,5,-1,0,-13,49*,51*,1
O=C1C(=O)N(CCCn2ccnc2)C(c2cccc(Br)c2)/C1=C(\O)c1ccc2c(c1)OCCO2 (stereo unspecified),-10,2,1,i,/,30*,43*,1
CCCC(=O)Nc1ccc(C(=O)NNC(=S)NC(=O)c2ccc(Br)o2)cc1,-1,-2,-2,0,-7,32*,0,-3
COc1ccc(-c2nc3ccc(C)cn3c2Cc2cccc(F)c2)cc1OC,/,/,/,/,/,-9,/,/
CC(C)c1ccc(-n2c(-c3ccccc3)c[n+]3c2CCc2ccccc2-3)cc1,-8,-1,4,0,-1,41*,50*,37*
COc1cc2nc(CN3CC=C(c4ccccc4)CC3)[nH]c(=O)c2cc1OC,-19,/,1,i,-8,24*,47*,25*
CC(C)(C)c1cc(=O)n2c(n1)SCC(C(=O)Nc1cccc(NS(C)(=O)=O)c1)C2 (stereo unspecified),/,/,/,/,-2,/,/,/
O=C(Nc1ccc(OC(F)(F)F)cc1)Nc1c[nH]c2ccccc12,/,/,/,/,17,/,/,/
Cc1cccc(NC(N)=S)c1,4,1,-2,i,2,2,/,/
COc1ccccc1COc1cc(NC(=O)Nc2cccs2)ncn1,/,/,/,/,-4,/,/,/
C=CCn1c(COc2ccccc2)nnc1SCC(=O)N/N=C/c1ccc(C)cc1,-14,-4,0,0,/,2,/,/
COc1ccc(NC(=O)Cn2ccn(S(=O)(=O)c3ccc(C)cc3)c2=O)c(OC)c1,/,/,/,/,-6,/,/,/
N#CC(C#N)=C(Nc1ccc(F)cc1)SCc1cccc(F)c1,-4,-5,-3,0,-8,28*,33*,35*
CC(C)(C)N=C1NN=C(c2ccc(Cl)cc2)CS1,-19,7,0,i,20,1,/,/
CCC1(C)Cc2ccccc2-c2[nH]c(=S)[nH]c(=O)c21 (stereo unspecified),-19,-1,0,i,2,90*,120*,-8
SMILES,PrP UTR inh,SARS 3CLpro inh,PfHsp40 rescue,Vc quorum ag,PriA SSB inh,PrPC surface inh,PrPC TRFRET cf,LD9 tox
CC(=O)CSc1nc(-c2cccs2)c(C#N)c(=O)[nH]1,-10,0,0,i,-4,91*,99*,-5
C=CC(=O)N1C/C(=C/c2ccc(F)cc2)C(=O)/C(=C\c2ccc(F)cc2)C1,39,/,-1,/,23,41*,9,75*
Cc1cccc(/C=N/NC(=O)c2c(-c3ccccc3)noc2C)c1O,-1,7,0,0,/,26*,22,-5
O=C(Nc1ccccc1)c1ccc(Br)c(S(=O)(=O)Nc2cccnc2)c1,-21,7,1,i,-8,3,/,/
O=C(COc1ccc2ccccc2c1Br)Nc1cccnc1,-18,-1,0,i,-4,48*,68*,-3
O=C1NCCN1C(=O)NCc1cnn2c1CCCC2,/,/,/,/,-24,/,/,/
COC(=O)c1ccc(C(c2c(N)n(CC(C)C)c(=O)[nH]c2=O)N2CCN(c3ccccc3)CC2)cc1 (stereo unspecified),-11,0,0,4,9,30*,10,10*
COc1cc(NC(=O)N2CCCC(c3nnc(-c4cccs4)o3)C2)cc(OC)c1OC (stereo unspecified),/,/,/,/,9,/,/,/
CC(C)N1CCc2c(sc(NC(=O)C3CCCCC3)c2C(N)=O)C1,-19,8,0,-1,-2,32*,8,3
CC(=O)c1cn(CC(=O)NCCc2ccc(Cl)cc2)c2ccccc12,/,/,/,/,-6,/,/,/
O=C(Cc1ccccc1)OCn1nnc2ccccc2c1=O,-18,3,-1,0,-3,37*,6,0
O=C(Cn1ccc2ccccc21)Nc1cc(-n2cncn2)ncn1,/,/,/,/,8,/,/,/
CCOc1ccc(-c2cc(C(=O)NCc3ccc(C)cc3)no2)cc1,/,/,/,/,-7,/,/,/
N=c1c2c(-c3ccccc3)c(-c3ccccc3)n(Cc3ccco3)c2ncn1CCCn1ccnc1,-20,2,235*,0,29,27*,-17,19*
COc1ccc(NC(=O)c2cc(C(C)C)n(-c3nc4ccccc4s3)n2)c(OC)c1,/,/,/,/,1,/,/,/
Oc1c(CN2CCCCC2)cc(Br)c2cccnc12,23,-2,5,0,78,32*,4,16*
Cc1ccc(Cn2c(Cc3ccccc3)nc3ccccc32)cc1,-13,2,22,i,-8,76*,18,-4
CSCCC(Nc1ncnc2ccc(Br)cc12)C(=O)O (stereo unspecified),-32,1,0,i,5,42*,104*,-1
Cc1ccc(S(=O)(=O)c2ncccc2[N+](=O)[O-])cc1,-4,0,-1,-1,-1,71*,55*,98*
COc1ccc(S(=O)(=O)Nc2ccc(O)c(Sc3ncn[nH]3)c2)cc1,-13,-2,0,5,-17,-8,/,/
CNC(=O)COC(=O)c1ccccc1NC(=O)c1ccco1,-20,0,22,-2,5,-3,/,/
COc1ccc(Oc2ccccc2/C=N/O)cc1,-9,-3,0,-1,/,1,/,/
COc1cc(C)c(C)cc1S(=O)(=O)NCC1CCN(c2ccc(C)nn2)CC1,/,/,/,/,1,/,/,/
CN(CC(=O)Nc1ccc(S(N)(=O)=O)cc1)c1nc2c(F)cccc2s1,/,/,/,/,1,/,/,/
Cc1cc(SCC(=O)NC2CCCC2)nc2ccccc12,-2,-4,0,0,7,28*,39*,-3
O=C(Nc1ccccc1)C1=C(c2ccccc2)S(=O)(=O)CCS1(=O)=O,-8,1,0,0,-14,33*,0,70*
Cc1cccc(NC(=O)C(=O)Nc2nc3ccccc3s2)c1,/,/,/,/,-3,/,/,/
